How the values were obtained:
[1] = target: T1, Inhibitor of nuclear factor kappa-B kinase subunit epsilon (Homo sapiens) (UniProt Q14164); settings: at 1 µM;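 further: reported values are averaged percent inhibition figures against human IKKε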
T1 sequence (whole entry): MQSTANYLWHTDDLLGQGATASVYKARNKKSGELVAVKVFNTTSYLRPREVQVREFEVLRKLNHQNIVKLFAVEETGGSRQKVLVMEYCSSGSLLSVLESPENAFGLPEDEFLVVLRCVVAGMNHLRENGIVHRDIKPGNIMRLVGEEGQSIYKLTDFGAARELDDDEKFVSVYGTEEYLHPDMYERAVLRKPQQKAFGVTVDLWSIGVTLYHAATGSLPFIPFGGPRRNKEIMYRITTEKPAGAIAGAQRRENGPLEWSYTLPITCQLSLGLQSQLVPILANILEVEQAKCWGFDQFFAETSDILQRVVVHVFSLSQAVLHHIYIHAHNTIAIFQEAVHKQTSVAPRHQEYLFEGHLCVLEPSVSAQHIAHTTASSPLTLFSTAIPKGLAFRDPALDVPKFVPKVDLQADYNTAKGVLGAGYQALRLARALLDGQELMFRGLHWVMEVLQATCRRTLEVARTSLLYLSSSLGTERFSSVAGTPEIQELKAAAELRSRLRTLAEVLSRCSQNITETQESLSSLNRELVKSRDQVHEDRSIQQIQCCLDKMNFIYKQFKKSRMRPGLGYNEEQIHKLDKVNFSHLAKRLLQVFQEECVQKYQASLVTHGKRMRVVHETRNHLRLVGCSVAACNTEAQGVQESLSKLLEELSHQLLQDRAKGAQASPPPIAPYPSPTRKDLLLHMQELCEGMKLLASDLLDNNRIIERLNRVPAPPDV

[2] = target: T2, Serine/threonine-protein kinase Nek1 (Homo sapiens) (UniProt Q96PY6); settings: at 0.1 µM
T2 sequence (whole entry): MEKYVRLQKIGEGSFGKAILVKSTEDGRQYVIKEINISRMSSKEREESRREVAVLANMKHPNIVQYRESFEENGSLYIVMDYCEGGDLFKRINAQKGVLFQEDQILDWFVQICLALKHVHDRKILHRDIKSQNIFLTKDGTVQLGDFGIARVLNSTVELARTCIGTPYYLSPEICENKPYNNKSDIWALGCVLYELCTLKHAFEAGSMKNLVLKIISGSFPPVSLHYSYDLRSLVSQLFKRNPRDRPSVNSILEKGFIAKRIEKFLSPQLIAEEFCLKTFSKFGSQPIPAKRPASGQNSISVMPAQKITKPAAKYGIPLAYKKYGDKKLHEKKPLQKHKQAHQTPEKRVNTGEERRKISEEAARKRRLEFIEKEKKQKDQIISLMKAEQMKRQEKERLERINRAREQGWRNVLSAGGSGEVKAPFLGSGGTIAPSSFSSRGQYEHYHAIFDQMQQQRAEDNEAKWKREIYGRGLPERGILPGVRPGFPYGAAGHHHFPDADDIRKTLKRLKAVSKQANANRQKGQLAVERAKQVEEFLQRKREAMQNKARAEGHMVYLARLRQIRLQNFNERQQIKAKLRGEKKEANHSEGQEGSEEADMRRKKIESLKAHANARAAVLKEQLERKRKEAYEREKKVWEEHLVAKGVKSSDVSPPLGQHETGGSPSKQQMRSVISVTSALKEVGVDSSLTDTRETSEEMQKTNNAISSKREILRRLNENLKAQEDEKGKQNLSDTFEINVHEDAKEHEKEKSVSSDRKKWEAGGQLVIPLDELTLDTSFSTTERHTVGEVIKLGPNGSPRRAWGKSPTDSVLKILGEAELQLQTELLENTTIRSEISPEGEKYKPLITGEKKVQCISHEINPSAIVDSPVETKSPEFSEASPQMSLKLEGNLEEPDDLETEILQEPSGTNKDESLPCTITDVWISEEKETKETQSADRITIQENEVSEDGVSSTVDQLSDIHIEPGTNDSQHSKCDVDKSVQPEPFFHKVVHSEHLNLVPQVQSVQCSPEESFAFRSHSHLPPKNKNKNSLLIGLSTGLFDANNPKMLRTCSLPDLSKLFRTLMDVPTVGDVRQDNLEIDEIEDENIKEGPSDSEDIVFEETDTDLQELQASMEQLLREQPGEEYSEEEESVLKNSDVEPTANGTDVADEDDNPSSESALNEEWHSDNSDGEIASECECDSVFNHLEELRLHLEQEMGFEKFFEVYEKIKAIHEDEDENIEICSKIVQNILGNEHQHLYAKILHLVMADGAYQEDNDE

[3] = target: T2, Serine/threonine-protein kinase Nek1 (Homo sapiens); settings: at 1 µM
[4] = target: T3, Serine/threonine-protein kinase Nek2 (Homo sapiens) (UniProt P51955); settings: at 0.1 µM
T3 sequence (whole entry): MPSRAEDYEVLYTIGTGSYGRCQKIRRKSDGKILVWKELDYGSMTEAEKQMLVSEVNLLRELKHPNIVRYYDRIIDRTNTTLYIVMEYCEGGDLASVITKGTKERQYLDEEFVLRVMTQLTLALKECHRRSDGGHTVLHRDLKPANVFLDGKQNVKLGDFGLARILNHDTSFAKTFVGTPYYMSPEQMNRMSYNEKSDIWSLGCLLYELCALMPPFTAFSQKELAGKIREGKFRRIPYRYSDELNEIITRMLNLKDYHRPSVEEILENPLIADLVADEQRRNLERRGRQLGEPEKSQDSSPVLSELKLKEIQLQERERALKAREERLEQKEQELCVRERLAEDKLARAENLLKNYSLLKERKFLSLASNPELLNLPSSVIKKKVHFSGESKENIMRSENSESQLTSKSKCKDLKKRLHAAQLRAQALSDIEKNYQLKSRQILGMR

[5] = target: T3, Serine/threonine-protein kinase Nek2 (Homo sapiens); settings: at 1 µM
[6] = target: Serine/threonine-protein kinase Nek6 (Homo sapiens) (UniProt Q9HC98); settings: at 0.1 µM
[7] = target: Serine/threonine-protein kinase Nek6 (Homo sapiens) (UniProt Q9HC98); settings: at 1 µM
[8] = target: Serine/threonine-protein kinase Nek7 (Homo sapiens) (UniProt Q8TDX7); settings: at 0.1 µM
[9] = target: Serine/threonine-protein kinase Nek7 (Homo sapiens) (UniProt Q8TDX7); settings: at 1 µM
[10] = target: T4, Serine/threonine-protein kinase Nek9 (Homo sapiens) (UniProt Q8TD19); settings: at 0.1 µM
T4 sequence (whole entry): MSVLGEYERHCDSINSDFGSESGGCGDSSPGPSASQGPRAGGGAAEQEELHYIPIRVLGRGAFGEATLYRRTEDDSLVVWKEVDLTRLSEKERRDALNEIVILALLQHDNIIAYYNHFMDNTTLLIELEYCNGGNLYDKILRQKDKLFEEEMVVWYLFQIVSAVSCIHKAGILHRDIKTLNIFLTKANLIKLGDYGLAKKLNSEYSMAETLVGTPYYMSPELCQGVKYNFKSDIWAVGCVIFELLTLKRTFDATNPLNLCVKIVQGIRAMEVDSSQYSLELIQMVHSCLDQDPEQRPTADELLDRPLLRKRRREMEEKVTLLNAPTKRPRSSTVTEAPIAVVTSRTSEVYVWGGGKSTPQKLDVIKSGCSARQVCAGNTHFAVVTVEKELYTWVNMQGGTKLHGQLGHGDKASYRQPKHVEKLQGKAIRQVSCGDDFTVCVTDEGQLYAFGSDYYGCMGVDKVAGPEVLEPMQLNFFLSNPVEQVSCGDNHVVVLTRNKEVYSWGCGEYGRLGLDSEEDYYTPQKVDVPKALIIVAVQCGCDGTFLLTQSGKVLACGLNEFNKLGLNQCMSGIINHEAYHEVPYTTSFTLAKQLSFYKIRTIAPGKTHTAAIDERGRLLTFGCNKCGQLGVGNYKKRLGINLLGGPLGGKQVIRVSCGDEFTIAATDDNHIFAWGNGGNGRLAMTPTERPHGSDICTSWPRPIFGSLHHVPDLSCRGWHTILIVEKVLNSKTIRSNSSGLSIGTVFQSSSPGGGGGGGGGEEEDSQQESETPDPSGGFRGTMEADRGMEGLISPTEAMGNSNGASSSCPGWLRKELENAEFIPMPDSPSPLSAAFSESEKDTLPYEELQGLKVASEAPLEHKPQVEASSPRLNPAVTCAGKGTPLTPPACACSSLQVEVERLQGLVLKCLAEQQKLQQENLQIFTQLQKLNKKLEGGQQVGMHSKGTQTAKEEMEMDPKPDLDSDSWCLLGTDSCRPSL

[11] = target: T4, Serine/threonine-protein kinase Nek9 (Homo sapiens); settings: at 1 µM
[12] = target: Serine/threonine-protein kinase PLK1 (Homo sapiens) (UniProt P53350); settings: at 0.1 µM
[13] = target: Serine/threonine-protein kinase PLK1 (Homo sapiens) (UniProt P53350); settings: at 1 µM
[14] = target: T5, Dual specificity protein kinase TTK (Homo sapiens) (UniProt P33981); settings: at 0.1 µM
T5 sequence (whole entry): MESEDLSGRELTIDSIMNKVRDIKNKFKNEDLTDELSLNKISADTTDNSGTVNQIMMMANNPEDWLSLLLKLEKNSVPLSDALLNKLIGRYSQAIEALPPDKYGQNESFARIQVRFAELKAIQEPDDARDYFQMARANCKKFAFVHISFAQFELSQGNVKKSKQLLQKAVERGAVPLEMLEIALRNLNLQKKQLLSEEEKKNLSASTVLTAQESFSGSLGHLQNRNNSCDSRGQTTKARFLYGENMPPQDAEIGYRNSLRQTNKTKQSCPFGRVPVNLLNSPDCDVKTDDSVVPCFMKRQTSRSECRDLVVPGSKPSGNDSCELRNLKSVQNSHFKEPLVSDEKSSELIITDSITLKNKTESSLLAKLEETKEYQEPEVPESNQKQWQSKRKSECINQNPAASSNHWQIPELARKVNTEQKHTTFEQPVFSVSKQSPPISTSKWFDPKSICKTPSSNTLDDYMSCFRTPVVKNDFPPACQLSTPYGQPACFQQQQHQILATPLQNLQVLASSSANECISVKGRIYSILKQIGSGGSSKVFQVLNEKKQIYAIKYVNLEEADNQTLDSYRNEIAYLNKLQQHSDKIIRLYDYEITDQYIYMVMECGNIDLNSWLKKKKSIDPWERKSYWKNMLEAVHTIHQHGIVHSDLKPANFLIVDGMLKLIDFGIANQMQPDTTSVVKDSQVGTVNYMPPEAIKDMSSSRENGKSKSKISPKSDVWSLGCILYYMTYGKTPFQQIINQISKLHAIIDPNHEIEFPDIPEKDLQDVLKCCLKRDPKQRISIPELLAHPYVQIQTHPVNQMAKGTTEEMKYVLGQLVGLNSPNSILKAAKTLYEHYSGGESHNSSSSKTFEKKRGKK

[15] = test system: T6, Receptor-type tyrosine-protein kinase FLT3 (Homo sapiens), P36888 [D835Y]; settings: at 1 µM
T6 sequence (whole entry): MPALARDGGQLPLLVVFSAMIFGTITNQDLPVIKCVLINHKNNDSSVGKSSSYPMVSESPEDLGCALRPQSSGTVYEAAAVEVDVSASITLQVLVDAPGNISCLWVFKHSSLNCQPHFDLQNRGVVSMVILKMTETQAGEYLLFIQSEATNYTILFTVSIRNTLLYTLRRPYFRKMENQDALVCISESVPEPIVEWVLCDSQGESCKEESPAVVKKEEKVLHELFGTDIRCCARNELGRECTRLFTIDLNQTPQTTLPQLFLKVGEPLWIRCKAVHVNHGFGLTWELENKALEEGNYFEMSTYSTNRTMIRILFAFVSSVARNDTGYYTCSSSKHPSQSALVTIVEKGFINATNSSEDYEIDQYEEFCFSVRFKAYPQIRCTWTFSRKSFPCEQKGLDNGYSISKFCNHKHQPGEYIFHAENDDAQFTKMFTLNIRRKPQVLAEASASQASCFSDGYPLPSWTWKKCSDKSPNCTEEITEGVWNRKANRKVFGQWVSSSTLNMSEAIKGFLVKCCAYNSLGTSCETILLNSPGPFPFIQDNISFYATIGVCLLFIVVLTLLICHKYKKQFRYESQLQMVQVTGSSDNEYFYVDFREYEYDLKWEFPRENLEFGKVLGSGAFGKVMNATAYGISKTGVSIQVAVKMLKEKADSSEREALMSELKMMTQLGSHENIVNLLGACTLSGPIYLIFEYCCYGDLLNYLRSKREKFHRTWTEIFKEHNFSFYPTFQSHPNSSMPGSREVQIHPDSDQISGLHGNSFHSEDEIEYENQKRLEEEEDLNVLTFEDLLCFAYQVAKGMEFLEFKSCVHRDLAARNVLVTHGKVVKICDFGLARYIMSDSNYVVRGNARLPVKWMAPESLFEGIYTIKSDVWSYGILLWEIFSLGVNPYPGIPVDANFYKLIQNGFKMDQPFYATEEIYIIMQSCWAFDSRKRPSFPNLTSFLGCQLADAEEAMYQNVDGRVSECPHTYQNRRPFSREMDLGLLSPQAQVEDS

[16] = target: Vascular endothelial growth factor receptor 3 (Homo sapiens) (UniProt P35916); settings: at 0.1 µM
[17] = target: Vascular endothelial growth factor receptor 3 (Homo sapiens) (UniProt P35916); settings: at 1 µM
[18] = target: Macrophage colony-stimulating factor 1 receptor (Homo sapiens) (UniProt P07333); settings: at 0.1 µM
[19] = target: Macrophage colony-stimulating factor 1 receptor (Homo sapiens) (UniProt P07333); settings: at 1 µM
[20] = target: Tyrosine-protein kinase Fyn (Homo sapiens) (UniProt P06241); settings: at 0.1 µM
Tyrosine-protein kinase Fyn (Homo sapiens), sequence (P06241 2-537 limits assumed): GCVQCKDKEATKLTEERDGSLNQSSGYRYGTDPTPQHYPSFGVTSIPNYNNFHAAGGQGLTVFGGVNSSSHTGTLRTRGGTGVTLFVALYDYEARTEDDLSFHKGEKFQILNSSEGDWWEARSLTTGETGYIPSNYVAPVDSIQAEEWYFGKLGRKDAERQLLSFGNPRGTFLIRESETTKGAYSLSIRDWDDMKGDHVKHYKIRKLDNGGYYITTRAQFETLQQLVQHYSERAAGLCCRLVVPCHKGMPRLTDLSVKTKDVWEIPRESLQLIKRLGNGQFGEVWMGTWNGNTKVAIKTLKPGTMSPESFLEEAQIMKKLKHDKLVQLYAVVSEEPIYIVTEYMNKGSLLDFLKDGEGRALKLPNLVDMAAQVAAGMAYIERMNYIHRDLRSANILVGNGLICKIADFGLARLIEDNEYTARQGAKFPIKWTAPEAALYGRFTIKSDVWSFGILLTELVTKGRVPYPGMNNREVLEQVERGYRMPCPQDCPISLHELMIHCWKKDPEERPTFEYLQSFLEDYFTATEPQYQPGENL

Vascular endothelial growth factor receptor 3 (Homo sapiens), sequence (P35916 whole entry): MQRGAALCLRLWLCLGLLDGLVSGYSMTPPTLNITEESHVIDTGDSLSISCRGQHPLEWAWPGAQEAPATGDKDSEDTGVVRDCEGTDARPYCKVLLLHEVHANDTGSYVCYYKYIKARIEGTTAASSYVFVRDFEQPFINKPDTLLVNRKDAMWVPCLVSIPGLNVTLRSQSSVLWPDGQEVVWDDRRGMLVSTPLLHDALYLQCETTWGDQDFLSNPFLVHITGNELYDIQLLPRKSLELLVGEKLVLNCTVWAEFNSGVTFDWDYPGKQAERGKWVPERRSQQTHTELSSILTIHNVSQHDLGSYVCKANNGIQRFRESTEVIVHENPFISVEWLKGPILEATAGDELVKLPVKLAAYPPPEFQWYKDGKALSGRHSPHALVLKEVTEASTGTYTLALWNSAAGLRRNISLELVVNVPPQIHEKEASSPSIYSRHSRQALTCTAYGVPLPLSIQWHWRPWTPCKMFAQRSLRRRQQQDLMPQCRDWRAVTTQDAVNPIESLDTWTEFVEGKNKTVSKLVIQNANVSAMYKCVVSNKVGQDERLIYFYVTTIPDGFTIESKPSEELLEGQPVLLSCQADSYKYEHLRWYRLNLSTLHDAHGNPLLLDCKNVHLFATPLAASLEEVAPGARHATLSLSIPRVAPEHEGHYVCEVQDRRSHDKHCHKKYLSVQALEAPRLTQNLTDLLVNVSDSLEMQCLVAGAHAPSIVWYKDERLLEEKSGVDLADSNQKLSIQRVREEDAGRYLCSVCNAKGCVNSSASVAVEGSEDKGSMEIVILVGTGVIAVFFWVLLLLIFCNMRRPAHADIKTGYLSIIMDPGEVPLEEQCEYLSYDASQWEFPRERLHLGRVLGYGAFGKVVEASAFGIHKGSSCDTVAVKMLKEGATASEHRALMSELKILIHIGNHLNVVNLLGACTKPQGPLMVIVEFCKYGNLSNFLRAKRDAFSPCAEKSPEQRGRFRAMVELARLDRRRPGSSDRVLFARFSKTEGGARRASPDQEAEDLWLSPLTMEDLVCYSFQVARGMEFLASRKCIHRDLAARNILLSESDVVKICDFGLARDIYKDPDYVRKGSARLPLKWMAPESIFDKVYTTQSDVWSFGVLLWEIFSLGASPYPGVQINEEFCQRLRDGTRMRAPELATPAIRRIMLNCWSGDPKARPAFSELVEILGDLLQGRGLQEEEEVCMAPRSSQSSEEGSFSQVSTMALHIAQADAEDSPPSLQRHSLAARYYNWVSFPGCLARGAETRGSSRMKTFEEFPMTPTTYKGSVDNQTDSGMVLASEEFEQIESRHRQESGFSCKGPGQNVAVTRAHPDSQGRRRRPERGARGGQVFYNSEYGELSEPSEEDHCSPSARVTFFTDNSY
Serine/threonine-protein kinase Nek7 (Homo sapiens), sequence (Q8TDX7 whole entry, looked up): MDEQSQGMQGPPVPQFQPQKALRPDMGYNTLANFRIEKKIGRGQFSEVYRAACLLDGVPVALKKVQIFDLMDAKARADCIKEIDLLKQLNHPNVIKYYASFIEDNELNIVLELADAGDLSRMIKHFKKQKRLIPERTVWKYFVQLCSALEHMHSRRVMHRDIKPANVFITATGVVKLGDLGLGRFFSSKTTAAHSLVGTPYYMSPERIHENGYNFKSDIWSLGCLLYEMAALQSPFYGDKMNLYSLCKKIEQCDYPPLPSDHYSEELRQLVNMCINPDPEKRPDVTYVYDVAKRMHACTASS
Macrophage colony-stimulating factor 1 receptor (Homo sapiens), sequence (P07333 whole entry): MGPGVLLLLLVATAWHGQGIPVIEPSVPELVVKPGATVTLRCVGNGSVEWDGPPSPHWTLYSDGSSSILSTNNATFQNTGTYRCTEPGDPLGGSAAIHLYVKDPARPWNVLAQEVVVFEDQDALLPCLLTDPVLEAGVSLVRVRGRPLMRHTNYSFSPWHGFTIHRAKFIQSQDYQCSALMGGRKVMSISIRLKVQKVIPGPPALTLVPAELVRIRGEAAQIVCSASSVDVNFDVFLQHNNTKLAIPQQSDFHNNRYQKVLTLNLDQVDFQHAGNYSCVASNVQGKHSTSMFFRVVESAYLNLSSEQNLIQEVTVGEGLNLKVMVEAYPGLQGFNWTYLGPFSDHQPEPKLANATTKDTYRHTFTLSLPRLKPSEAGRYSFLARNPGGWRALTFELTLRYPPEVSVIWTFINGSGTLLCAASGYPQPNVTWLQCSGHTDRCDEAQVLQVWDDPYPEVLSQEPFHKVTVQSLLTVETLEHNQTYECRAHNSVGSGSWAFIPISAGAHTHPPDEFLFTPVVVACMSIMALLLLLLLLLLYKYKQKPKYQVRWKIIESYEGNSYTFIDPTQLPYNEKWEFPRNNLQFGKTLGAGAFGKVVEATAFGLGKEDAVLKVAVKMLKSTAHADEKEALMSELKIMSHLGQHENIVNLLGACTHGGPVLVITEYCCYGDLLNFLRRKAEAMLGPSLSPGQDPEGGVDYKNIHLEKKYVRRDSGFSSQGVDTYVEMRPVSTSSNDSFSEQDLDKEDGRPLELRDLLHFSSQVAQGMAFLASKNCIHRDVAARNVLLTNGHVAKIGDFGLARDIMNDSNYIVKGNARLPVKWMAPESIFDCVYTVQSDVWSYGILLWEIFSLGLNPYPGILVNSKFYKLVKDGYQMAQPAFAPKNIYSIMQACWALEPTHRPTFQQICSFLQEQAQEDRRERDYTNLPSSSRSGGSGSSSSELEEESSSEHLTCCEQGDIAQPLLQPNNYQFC
Serine/threonine-protein kinase PLK1 (Homo sapiens), sequence (P53350 whole entry): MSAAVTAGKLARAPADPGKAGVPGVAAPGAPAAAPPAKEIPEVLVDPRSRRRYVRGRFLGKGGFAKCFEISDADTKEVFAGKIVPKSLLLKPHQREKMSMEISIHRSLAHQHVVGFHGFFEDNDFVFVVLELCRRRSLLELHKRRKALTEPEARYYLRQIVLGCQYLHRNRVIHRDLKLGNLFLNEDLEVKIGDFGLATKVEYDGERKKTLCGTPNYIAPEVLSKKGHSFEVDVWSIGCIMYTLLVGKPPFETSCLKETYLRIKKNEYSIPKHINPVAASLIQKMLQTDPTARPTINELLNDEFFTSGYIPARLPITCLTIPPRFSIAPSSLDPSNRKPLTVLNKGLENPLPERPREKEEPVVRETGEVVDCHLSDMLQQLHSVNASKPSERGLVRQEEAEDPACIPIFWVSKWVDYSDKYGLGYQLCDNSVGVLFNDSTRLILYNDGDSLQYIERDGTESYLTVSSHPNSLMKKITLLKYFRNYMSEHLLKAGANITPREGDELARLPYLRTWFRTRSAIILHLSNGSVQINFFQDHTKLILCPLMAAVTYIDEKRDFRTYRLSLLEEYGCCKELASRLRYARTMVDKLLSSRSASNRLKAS
Serine/threonine-protein kinase Nek6 (Homo sapiens), sequence (Q9HC98 whole entry): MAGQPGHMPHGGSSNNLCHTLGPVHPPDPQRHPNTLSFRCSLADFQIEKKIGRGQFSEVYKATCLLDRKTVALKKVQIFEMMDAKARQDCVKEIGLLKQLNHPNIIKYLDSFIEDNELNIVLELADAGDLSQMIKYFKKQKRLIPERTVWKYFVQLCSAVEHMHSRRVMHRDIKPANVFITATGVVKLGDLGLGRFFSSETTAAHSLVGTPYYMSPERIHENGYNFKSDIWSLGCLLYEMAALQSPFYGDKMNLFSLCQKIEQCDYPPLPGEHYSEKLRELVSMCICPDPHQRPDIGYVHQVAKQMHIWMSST

Row | SMILES | inhibition [1] [%] | inhibition [2] [%] | inhibition [3] [%] | inhibition [4] [%] | inhibition [5] [%] | inhibition [6] [%] | inhibition [7] [%] | inhibition [8] [%] | inhibition [9] [%] | inhibition [10] [%] | inhibition [11] [%] | inhibition [12] [%] | inhibition [13] [%] | inhibition [14] [%] | inhibition [15] [%] | inhibition [16] [%] | inhibition [17] [%] | inhibition [18] [%] | inhibition [19] [%] | inhibition [20] [%]
1 | CN(C)CCOc1ccc(-c2nc(-c3ccncc3)c(-c3ccc4c(c3)CC/C4=N\O)[nH]2)cc1 | 7.42 | 0.81 | 5.31 | 2.72 | 4.52 | 3.81 | 0.68 | 1.62 | 2.67 | 4.08 | 4.4 | 2.08 | 2.04 | 6.91 | 7.87 | 1.85 | 3.47 | -1.89 | 4.02 | 0.02
2 | CS(=O)(=O)CCNCc1ccc(-c2ccc3ncnc(Nc4ccc(OCc5ccccc5)c(C(F)(F)F)c4)c3c2)o1 | 5.28 | 1.71 | 1.9 | 4.27 | 5.33 | 0.91 | -0.61 | 2.28 | 4.17 | 7.54 | 7.1 | 3.58 | 1.98 | 9.3 | -2.7 | 1.59 | 1.31 | -3.68 | 1.56 | 1.63

Source: ChEMBL document CHEMBL1961873, “Compounds: GSK PKIS; Assays: Nanosyn kinase panel” (2012)
